Inconclusive results are not listed. Unmarked numbers belong to inactive results. The call rests on the fitted dose curve; in most records, active means well fitted curve in either direction with a large enough effect (not every such curve was filed as active); inconclusive means small, poorly fitted or top-dose-only effect, or another doubt; inactive means flat fitted curve, though single readings scatter.
Assay: NFAT Signaling Pathway (AID 444);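 further: carbachol stimulus at about its EC50 of 1 µM final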
Conditions: Jurkat NFAT-bla M1, carbachol, beta-lactamase ratio, 5 h; at 17.2 µM (top of the series) unless noted
Outline: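 Jurkat cells carrying an NFAT-driven β-lactamase reporter and co-transfected muscarinic M1 receptor were treated with compound plus carbachol (1 uM final, an EC50 level) for 5 h at 37 °C. CCF4 loading followed for 1 h at RT; 460/530 nm ratio gave %activity.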
On the % scale 0 is the no-effect control and ±100 the full control effect.

Row | SMILES | activity change, negative = inhibition [%]
1 | COC(=O)c1ccc(N2C(=O)CC(N3CCN(C(=O)c4ccco4)CC3)C2=O)cc1 (stereo not given) | -1.87
2 | COC(=O)c1cc(Br)c(=O)n(Cc2ccco2)c1 | -14.5
3 | CC(=O)c1c(OCC(=O)O)ccc2c(C)cc(=O)oc12 | -8.66
4 | COc1cccc(C2C(C(=O)c3cccs3)=C(O)C(=O)N2c2cc(C)on2)c1 (stereo not given) | 16.2
5 | CCn1cc(C(=O)NCC2CCCO2)c(=O)c2cc(F)c(N3CCN(C)CC3)cc21 (stereo not given) | -20.1
6 | C(=N\n1cnnc1)/c1cccc(Oc2ccccc2)c1 | -2.39
7 | CC1(C)CNC(=O)c2sc(N3CCOCC3)nc2C1 | 26.7
8 | COc1cc(-n2c3nc4ccccc4nc3c3c(=O)n(Cc4ccco4)cnc32)cc(OC)c1OC | -5.5
9 | COc1ccccc1-n1c(N)c(C(=O)NCC2CCCO2)c2nc3ccccc3nc21 (stereo not given) | 21.4
10 | O=C(NCCC1=CCCCC1)c1ccc(=O)oc1 | -4.94
11 | Cc1ccc(OCC(=O)NCC(=O)n2nc(C)cc2C)cc1 | -11.6
12 | COc1ccc2[nH]c(C)c(C(=O)CN3CCc4cc(OC)c(OC)cc4C3)c2c1 | 1.37
13 | COc1cc(C(=O)Nc2nccs2)cc(OC)c1OC | -2.54
14 | COc1ccc(OCC(=O)OCCN(C)C)cc1 | 11.6
15 | O=C(O)c1cc2n(n1)C(C(F)(F)F)CC(c1ccccc1)N2 (stereo not given) | -0.387
16 | O=C(NCCCn1ccnc1)C(Cc1ccccc1)N1C(=O)c2ccccc2C1=O (stereo not given) | 7.45
17 | Cc1nnc2n(Cc3ccccc3)c(=O)c3c4c(sc3n12)CN(Cc1ccccc1)CC4 | -8.71
18 | COc1ccc(N/C(=N\c2nc(C)cc(C)n2)NC(=O)C(C)C)cc1OC | 21.2
19 | CN1C(=O)NC(NC(=O)c2ccco2)(C(F)(F)F)C1=O (stereo not given) | 4.93
20 | Cc1ccc(C(=O)NCC(C)(C)O)cc1 | -4.7

Row | SMILES | activity change, negative = inhibition [%]
21 | Cc1ccc(N(CC(=O)O)C2SC(=O)NC2=O)cc1 (stereo not given) | 0.868
22 | CC(C)N1CCc2c(sc(N)c2C#N)C1 | -22.4
23 | CC1(c2ccco2)NC(=O)NC1=O (stereo not given) | 1.83
24 | CCCSc1nc(C)c(CC(=O)OCC)c(=O)[nH]1 | -4.22
25 | C/C(=N\O)c1c(C)c2ccccc2n1C | -14.1
26 | CN1CC(=O)Nc2ccc(F)cc2C1=O | -4.14
27 | O=C(c1coc(=O)c(Br)c1)N1CCOCC1 | 21.3
28 | C=CCN(C(=O)CCC(=O)O)C1CC(=O)N(c2ccc(OCCC)cc2)C1=O (stereo not given) | -2.1
29 | CC(C)OC(=O)c1sc2nc3c(cc2c1N)C(=O)CCC3 | 7.77
30 | c1cncc(Oc2cccc(Oc3cccnc3)c2)c1 | -3.08
31 | CC1(C)Cc2[nH]c(=O)c(C#N)cc2CS1 | -1.45
32 | COC(=O)c1ccc(C2/C(=C(/O)c3ccc(OC)cc3)C(=O)C(=O)N2c2cc(C)on2)cc1 (stereo not given) | -13.5
33 | Nc1nonc1-c1noc(N2CCOCC2)n1 | -8.54
34 | COc1ccc(C2=CC(c3cccc(OC)c3)n3nnnc3N2)cc1 (stereo not given) | 1.4
35 | CCOC(=O)c1[nH]c2cc3c(cc2c1NC(=O)CN1CC(C)CC(C)C1)OCO3 (stereo not given) | -21
36 | CCc1cc2c(=O)c(-c3cscn3)coc2c(CN(C)C)c1O | -7.56
37 | Cc1c(C=NCCOCc2ccccc2)cnn1C | -4.41
38 | Cc1cc(=O)oc(C)c1C(=O)NCCNC(=O)c1c(C)cc(=O)oc1C | 6.33
39 | CC(C)(C#N)C(C)(C)c1nn[nH]n1 | 0.881
40 | N/C(=N\S(=O)(=O)c1ccc(Cl)s1)c1ccccc1 | -13.4

Assay: Stat Signaling Pathway (AID 446);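 further: ME-180 cervical cancer cells given 40 pM IL-6 alongside compound; SIE-controlled beta-lactamase reporter measured as 460/530 nm FRET emission ratio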
Conditions: ME-180 (cervical carcinoma) SIE beta-lactamase reporter, IL-6 stimulated, 5 h; at 17.2 µM (top of the series) unless noted
Outline: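 Compound effects on IL-6-induced STAT reporter activity were measured in ME-180 cells. After overnight culture, cells were co-treated with 40 pM IL-6 for 5 hrs before beta-lactamase substrate loading at room temperature.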

Row | SMILES | activity, negative = inhibition [%]
41 | COC(=O)c1ccc(N2C(=O)CC(N3CCN(C(=O)c4ccco4)CC3)C2=O)cc1 (stereo not given) | 0.889
42 | COC(=O)c1cc(Br)c(=O)n(Cc2ccco2)c1 | -3.41
43 | CC(=O)c1c(OCC(=O)O)ccc2c(C)cc(=O)oc12 | 13.1
44 | COc1cccc(C2C(C(=O)c3cccs3)=C(O)C(=O)N2c2cc(C)on2)c1 (stereo not given) | -7.97
45 | CCn1cc(C(=O)NCC2CCCO2)c(=O)c2cc(F)c(N3CCN(C)CC3)cc21 (stereo not given) | -0.513
46 | C(=N\n1cnnc1)/c1cccc(Oc2ccccc2)c1 | -17.8
47 | CC1(C)CNC(=O)c2sc(N3CCOCC3)nc2C1 | 3.19
48 | COc1cc(-n2c3nc4ccccc4nc3c3c(=O)n(Cc4ccco4)cnc32)cc(OC)c1OC | 3.4
49 | COc1ccccc1-n1c(N)c(C(=O)NCC2CCCO2)c2nc3ccccc3nc21 (stereo not given) | -0.0521
50 | O=C(NCCC1=CCCCC1)c1ccc(=O)oc1 | 7.23
51 | Cc1ccc(OCC(=O)NCC(=O)n2nc(C)cc2C)cc1 | -3.12
52 | COc1ccc2[nH]c(C)c(C(=O)CN3CCc4cc(OC)c(OC)cc4C3)c2c1 | 4.19
53 | COc1cc(C(=O)Nc2nccs2)cc(OC)c1OC | -9.15
54 | COc1ccc(OCC(=O)OCCN(C)C)cc1 | -3.32
55 | O=C(O)c1cc2n(n1)C(C(F)(F)F)CC(c1ccccc1)N2 (stereo not given) | -1.46
56 | O=C(NCCCn1ccnc1)C(Cc1ccccc1)N1C(=O)c2ccccc2C1=O (stereo not given) | 5.97
57 | Cc1nnc2n(Cc3ccccc3)c(=O)c3c4c(sc3n12)CN(Cc1ccccc1)CC4 | 5.01
58 | COc1ccc(N/C(=N\c2nc(C)cc(C)n2)NC(=O)C(C)C)cc1OC | -1.06
59 | CN1C(=O)NC(NC(=O)c2ccco2)(C(F)(F)F)C1=O (stereo not given) | 9.87
60 | Cc1ccc(C(=O)NCC(C)(C)O)cc1 | 12.1

Row | SMILES | activity, negative = inhibition [%]
61 | Cc1ccc(N(CC(=O)O)C2SC(=O)NC2=O)cc1 (stereo not given) | 6.57
62 | CC(C)N1CCc2c(sc(N)c2C#N)C1 | -5
63 | CC1(c2ccco2)NC(=O)NC1=O (stereo not given) | 5.48
64 | CCCSc1nc(C)c(CC(=O)OCC)c(=O)[nH]1 | -2.57
65 | C/C(=N\O)c1c(C)c2ccccc2n1C | 4.84
66 | CN1CC(=O)Nc2ccc(F)cc2C1=O | 3.5
67 | O=C(c1coc(=O)c(Br)c1)N1CCOCC1 | 1.69
68 | C=CCN(C(=O)CCC(=O)O)C1CC(=O)N(c2ccc(OCCC)cc2)C1=O (stereo not given) | -6.77
69 | CC(C)OC(=O)c1sc2nc3c(cc2c1N)C(=O)CCC3 | -1.01
70 | c1cncc(Oc2cccc(Oc3cccnc3)c2)c1 | 29.4
71 | CC1(C)Cc2[nH]c(=O)c(C#N)cc2CS1 | 10.8
72 | COC(=O)c1ccc(C2/C(=C(/O)c3ccc(OC)cc3)C(=O)C(=O)N2c2cc(C)on2)cc1 (stereo not given) | -20.1
73 | Nc1nonc1-c1noc(N2CCOCC2)n1 | -2.07
74 | COc1ccc(C2=CC(c3cccc(OC)c3)n3nnnc3N2)cc1 (stereo not given) | -2.84
75 | CCOC(=O)c1[nH]c2cc3c(cc2c1NC(=O)CN1CC(C)CC(C)C1)OCO3 (stereo not given) | -2.27
76 | CCc1cc2c(=O)c(-c3cscn3)coc2c(CN(C)C)c1O | 10.5
77 | Cc1c(C=NCCOCc2ccccc2)cnn1C | 12.4
78 | Cc1cc(=O)oc(C)c1C(=O)NCCNC(=O)c1c(C)cc(=O)oc1C | 6.54
79 | CC(C)(C#N)C(C)(C)c1nn[nH]n1 | 8.72
80 | N/C(=N\S(=O)(=O)c1ccc(Cl)s1)c1ccccc1 | -9.11
